# Unmarked numbers belong to inactive results.
# How the values were obtained:
# [1] = tested on: Sporothrix brasiliensis CBS 133006; experiment: growth inhibition relative to untreated control; higher = more growth inhibition (more antifungal activity), active = 80 or more; extreme values may be limits of the assay; details: 1 µM; 48 h
# Summary of the method: (§1)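 The reported figure is percent growth inhibition relative to untreated cells, from quadruplicate runs. Yeast-form cells of the reference isolates at 1 x 10^5 CFU/ml were exposed to library compounds at a final 1 μM for 48 h at 35°C in 5% CO2, and growth was assessed by microscopy and spectrophotometric readings.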
# [2] = tested on: Sporothrix schenckii ATCC 32286; experiment: as above; details: 1 µM; 48 h
# Summary of the method: as §1
Structure (SMILES),growth inhibition [1],growth inhibition [2]
Cc1[nH]c2ccccc2c1C(c1cccs1)N1CCN(C)CC1 (stereo unspecified),4.75%,15.2%
Cc1cc(Cl)ccc1NC(=O)CCc1ccc(S(=O)(=O)NCC(C)C)cc1,9.75%,0%
Cc1ncc(-c2ccnc(Nc3ccc(S(C)(=O)=O)cc3)n2)n1C(C)C,37%,2.5%
c1ccc(Oc2ccc(-c3cc(C4CCOCC4)[nH]n3)cc2)cc1,3%,2.75%
CCOc1ccc2cc(-c3nn(CC4CCN(C)CC4)c4ncnc(N)c34)ccc2c1,1.75%,15.8%
N=C(N)Nc1ccc(-c2ccc(-c3ccc(N=C(N)N)c(Cl)c3)o2)cc1Cl,1.75%,0%
CC1=Nc2ccc(Cl)cc2C(O)(c2ccc(C)cc2)N1CCN1CCCCC1 (stereo unspecified),12.2%,1.25%
CCCCCCCCCCCCCCCCOP(=O)([O-])OCC[N+](C)(C)C,24.8%,0%
O=C(Nc1cccc(Cl)c1)c1cnc(N2CCN(c3ccncc3)CC2)c(Cl)c1,0.75%,1.5%
CCC(C)NC(=O)c1ccc(NC(=O)C2(c3ccccc3)CCCC2)cc1 (stereo unspecified),5.5%,4.25%
Cc1cc(NC(=O)c2ccc(S(=O)(=O)N(Cc3ccccc3)C(C)C)cc2)no1,18.2%,2.75%
c1cncc(NCc2ccc(-c3cc4ccncc4cc3OC3CCNCC3)s2)c1,20.8%,3%
Cc1nn(C)cc1C(C)Nc1nncc(-c2ccc(C(F)(F)F)cc2)n1 (stereo unspecified),16%,4.75%
CCOc1ccc(OCC(=O)Nc2cc(C)cc(C)c2)cc1,12.2%,18%
Cc1cc(C)c2cc(C(=O)NC3CCCCCCC3)[nH]c2c1,6%,6.25%
FC(F)(F)c1nnc2ccc(Cl)nn12,9.25%,14%
O=C(NC1CC1)c1ccc(N2CCC(Cc3ccccc3)CC2)nc1,6.5%,19.8%

Structure (SMILES),growth inhibition [1],growth inhibition [2]
c1ccc(-c2nc(NC3CCCCC3)cc(C3CC3)n2)nc1,16.8%,38.2%
CC(C(=O)N1CCCC1)N1CCN(S(=O)(=O)c2ccc(C(C)(C)C)cc2)CC1 (stereo unspecified),37.5%,7%
O=C(c1ccc(F)cc1)N(CCNc1ccccc1)c1ccccc1,16.5%,12.2%
COc1cccc(NC(=O)c2c(NC(=O)c3cccnc3)sc3c2CCC3)c1,15.8%,13.8%
Clc1ccc(CCNc2cc(-c3ccccc3)nc3ncnn23)cc1,9.75%,18.2%
Cc1nnc(NC(=O)c2cn(-c3ccccc3)nc2-c2ccccc2C)o1,1.5%,22.8%
CCCc1ccc(S(=O)(=O)Nc2ccc(CN3CCN(CC4CC4)CC3)cc2)cc1,25.5%,2.25%
O=C(Cn1ccnc1[N+](=O)[O-])NCc1ccccc1,13.8%,4%
Cc1cccc(-c2nc(Nc3ccncn3)c3sccc3n2)n1,1%,9.75%
Cc1ccc(C(=O)Nc2ccc(S(=O)(=O)O)c3cc(S(=O)(=O)O)cc(S(=O)(=O)O)c23)cc1NC(=O)c1cccc(NC(=O)Nc2cccc(C(=O)Nc3cc(C(=O)Nc4ccc(S(=O)(=O)O)c5cc(S(=O)(=O)O)cc(S(=O)(=O)O)c45)ccc3C)c2)c1,28%,19%
O=C(Nc1ccc(N2CCNCC2)cc1)c1ccn2ncc(-c3cccc(Cl)c3)c2n1,12%,14.5%
Cc1nn2c(O)c3c(nc2c1-c1ccc(F)cc1)CCCC3,7%,6.5%
Nc1nc(N)c2c3c(sc2n1)CN(Cc1ccccc1)CC3,21.5%,11%
O=C(NC1CCN(c2ccnc3ccccc23)C1)c1cccc(C(F)(F)F)c1 (stereo unspecified),0%,1.5%
O=C(c1ccco1)N(CCCn1ccnc1)c1nc2c(Cl)cccc2s1,6%,10.2%
O=C(Nc1nnc(S)s1)c1cc(Br)ccc1Cl,6.75%,4%

# From the supplement of paper PMC7556523
